This passage reports growth results from PubChem BioAssay (NCI).

Holding throughout (experiment): NCI-60 one-dose screen, 48 h (100 = growth as untreated, 0 = no growth, -100 = all killed)
In one assay the test system is NCI-H23 lung. Particulars: 10 µM unless noted.
The next assay concerns NCI-H226 lung. Particulars: 10 µM unless noted.
Another assay deals with NCI-H322M lung. Particulars: 10 µM unless noted.
Another assay deals with HOP-62 NSCLC. Particulars: 10 µM unless noted.
The next assay has as its system NCI-H460 lung. Particulars: 10 µM unless noted.
The next assay deals with HOP-92 NSCLC. Particulars: 10 µM unless noted.
The test system of a further assay is NCI-H522 lung. Particulars: 10 µM unless noted.
Another assay concerns A549/ATCC NSCLC. Particulars: 10 µM unless noted.
The next assay relates to 786-0 renal. Particulars: 10 µM unless noted.
The test system of another assay is COLO 205 colon. Particulars: 10 µM unless noted.
The next assay concerns DU-145 prostate. Particulars: 10 µM unless noted.
The test system of the next assay is MALME-3M melanoma. Particulars: 10 µM unless noted.
The subject of another assay is MDA-MB-231 breast. Particulars: 10 µM unless noted.
The subject of a further assay is RXF 393 renal. Particulars: 10 µM unless noted.
The next assay concerns SF-268 CNS. Particulars: 10 µM unless noted.
A further assay concerns SF-295 CNS. Particulars: 10 µM unless noted.
Another assay relates to SF-539 CNS. Particulars: 10 µM unless noted.
The test system of a further assay is UACC-257 melanoma. Particulars: 10 µM.
A further assay relates to M14 melanoma. Particulars: 10 µM unless noted.

SMILES strings stand for the structures. Compounds without any hit were thinned out: in the full panel of roughly 83,000, 20% have a hit.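 Method: cells in 96-well plates; compound added at one concentration; 48 h incubation; percent growth measured; values under 10 scored active.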 A number with no mark means an inactive call. Active and inactive are the calls of the source.

Consider `CS(=O)c1nccc(-c2c(-c3ccc(F)c(OCCc4ccccc4)c3)nc3sccn23)n1` (configuration not stated), for which the growth is 86.1% in the assay with NCI-H23 lung; 102% with NCI-H226 lung; 76.7% with NCI-H322M lung; 98.2% with HOP-62 NSCLC; 57.3% in the assay on NCI-H460 lung; 77% in the assay on HOP-92 NSCLC. Further, the growth with NCI-H522 lung is -79.1% (active); in the assay on A549/ATCC NSCLC, 109%; with 786-0 renal, 104%; with COLO 205 colon, 80.7%; in the assay on DU-145 prostate, 4.08% (active); in the assay with MALME-3M melanoma, 87.5%. Further, the growth in the assay with MDA-MB-231 breast was 84.7%; with RXF 393 renal, 98.5%; with SF-268 CNS, 101%; with SF-295 CNS, 101%; in the assay on SF-539 CNS it was 95.9%; with UACC-257 melanoma it was 28.5%. Besides, the growth in the assay with M14 melanoma is 76%.

For the compound `CCCCCCNC(=O)Oc1ccc(/C(=C(/C)c2ccccc2)c2ccc(OCCN(C)C)cc2)cc1`, the growth with NCI-H23 lung was 65.3%; with NCI-H226 lung, 89.6%; with NCI-H322M lung, 77.1%; in the assay with HOP-62 NSCLC it was 86.1%; in the assay with NCI-H460 lung, 18.3%; with HOP-92 NSCLC, 44.5%. The growth is 68.8% in the assay on NCI-H522 lung; 73.4% in the assay with A549/ATCC NSCLC; 57.4% in the assay with 786-0 renal; 6.56% (active) in the assay with COLO 205 colon; 83.2% in the assay on DU-145 prostate; 37.6% in the assay on MALME-3M melanoma. In addition, the growth in the assay with MDA-MB-231 breast was 52.2%; with RXF 393 renal it was 46.5%; in the assay on SF-268 CNS, 69.1%; in the assay with SF-295 CNS, 90%; in the assay on SF-539 CNS it was 46.9%; in the assay with UACC-257 melanoma it was -55.9% (active). The growth in the assay with M14 melanoma is -35.9% (active).

Consider `COc1ccc([C@@H]2[C@@H](O)C(=O)N2c2cc(OC)c(OC)c(OC)c2)cc1Cl`, for which the growth in the assay with NCI-H23 lung was 28%; in the assay with NCI-H226 lung, 33.3%; in the assay with NCI-H322M lung it was 44.8%; with HOP-62 NSCLC it was 24.5%; in the assay on NCI-H460 lung, 2.22% (active); in the assay on HOP-92 NSCLC it was -2.92% (active). For the same compound, the growth was -8.73% (active) with NCI-H522 lung; 22.2% in the assay on A549/ATCC NSCLC; 18.9% in the assay on 786-0 renal; -81.1% (active) in the assay with COLO 205 colon; 15.2% in the assay with DU-145 prostate; 64.3% with MALME-3M melanoma. The growth in the assay on MDA-MB-231 breast is 26%; with RXF 393 renal it was 26%; with SF-268 CNS, 44%; in the assay with SF-295 CNS, 9.68% (active); in the assay on SF-539 CNS, -12.4% (active); with M14 melanoma it was 13.4%.

As to `CS(=O)(=O)c1ccc2c(c1)c1c(n2C(=O)c2ccc(Cl)cc2)CCCC1`, the growth in the assay on NCI-H23 lung was 45%; with NCI-H226 lung, 60.9%; in the assay on NCI-H322M lung, 43.8%; with HOP-62 NSCLC, 43.1%; with NCI-H460 lung, 12.3%; with HOP-92 NSCLC it was 35%. Moreover, the growth was -44.2% (active) with NCI-H522 lung; 50.6% in the assay with A549/ATCC NSCLC; 43.6% in the assay with 786-0 renal; -1.12% (active) with COLO 205 colon; 36% in the assay with DU-145 prostate; 43.7% in the assay on MALME-3M melanoma. Also, the growth is 39.9% with MDA-MB-231 breast; -12.1% (active) with RXF 393 renal; 62.1% in the assay on SF-268 CNS; 22.5% in the assay with SF-295 CNS; 1.96% (active) in the assay with SF-539 CNS; 56.8% with UACC-257 melanoma. Further, in the assay with M14 melanoma, the growth was 28.8%.

Turning to `Cn1cc(-c2nn3cc(-c4cccnc4)nc3s2)c2ccccc21`, the growth is 30.1% with NCI-H23 lung; 30.2% with NCI-H226 lung; 55.3% with NCI-H322M lung; 39.1% in the assay on HOP-62 NSCLC; 9.94% (active) in the assay with NCI-H460 lung; 26.1% in the assay with HOP-92 NSCLC. In addition, the growth with NCI-H522 lung is -12.9% (active); with A549/ATCC NSCLC, 44%; with 786-0 renal, 59.7%; with COLO 205 colon it was -2.12% (active); with DU-145 prostate it was 58.3%; with MALME-3M melanoma it was 22.5%. The growth with MDA-MB-231 breast was 31.7%; in the assay on RXF 393 renal it was 54.3%; with SF-268 CNS, 66.7%; in the assay with SF-295 CNS, 40.7%; in the assay with SF-539 CNS it was 26.5%; in the assay on M14 melanoma, 14.5%.

In the case of `COc1ccc2c(C3=C(c4c[nH]c5ccccc45)C(=O)N(O)C3=O)coc2c1`, the growth with NCI-H23 lung was 93%; in the assay on NCI-H226 lung it was 74.9%; with NCI-H322M lung, 96.8%; in the assay on HOP-62 NSCLC it was 84.7%; in the assay with NCI-H460 lung it was 90.3%; in the assay on HOP-92 NSCLC, 96%. In addition, the growth is 68.4% with NCI-H522 lung; 96.6% in the assay on A549/ATCC NSCLC; 93.8% with 786-0 renal; 99.2% with COLO 205 colon; 103% in the assay on DU-145 prostate; 94.8% in the assay on MALME-3M melanoma. Moreover, the growth in the assay with MDA-MB-231 breast is 78.3%; with RXF 393 renal, 105%; with SF-268 CNS, 101%; in the assay with SF-295 CNS, 103%; in the assay on SF-539 CNS, 93.3%; with M14 melanoma it was 94.4%.

On to `COc1cc2c3c(n(CCCN4CCC[C@H]4C(N)=O)c(=O)c2cc1OC)-c1cc2c(cc1C3=O)OCO2`, for which the growth with NCI-H23 lung is -3.5% (active); in the assay with NCI-H226 lung, -15% (active); in the assay on NCI-H322M lung, 26.1%; with HOP-62 NSCLC, -0.224% (active); in the assay with NCI-H460 lung, 0.252% (active); in the assay with HOP-92 NSCLC it was 23.9%. Moreover, the growth was 22% with NCI-H522 lung; 30.7% with A549/ATCC NSCLC; -10.3% (active) with 786-0 renal; 16.4% with COLO 205 colon; 16.2% with DU-145 prostate; 27.5% with MALME-3M melanoma. Besides, the growth in the assay with MDA-MB-231 breast is 17.3%; with RXF 393 renal it was 7.89% (active); with SF-268 CNS it was 27.6%; in the assay with SF-295 CNS, 7.46% (active); in the assay with SF-539 CNS it was -2.78% (active); in the assay on M14 melanoma it was 6.29% (active).

Consider `COc1ccc2c(C3=C(c4cn(C)c5ccccc45)C(=O)NC3=O)coc2c1`, for which the growth is 34.8% in the assay with NCI-H23 lung; 20.3% in the assay on NCI-H226 lung; 58.4% in the assay on NCI-H322M lung; 45.3% in the assay on HOP-62 NSCLC; 9.16% (active) in the assay on NCI-H460 lung; 25.3% with HOP-92 NSCLC. Further, the growth in the assay on NCI-H522 lung was -29.5% (active); in the assay with A549/ATCC NSCLC it was 38.7%; in the assay with 786-0 renal it was 44.9%; in the assay with COLO 205 colon, 1.81% (active); in the assay on DU-145 prostate, 31.1%; in the assay with MALME-3M melanoma, 97.1%. Also, the growth is 30.4% in the assay with MDA-MB-231 breast; -10.2% (active) in the assay with RXF 393 renal; 67.6% with SF-268 CNS; 36.3% in the assay on SF-295 CNS; 1.16% (active) in the assay with SF-539 CNS; 36.9% with M14 melanoma.
